Assay results from PubChem BioAssay (EPA / NIEHS).
The source made the active and inactive calls. How the source made its calls: active means hit-call score of the fitted dose curve at least 0.9, where 1 is the maximum; inactive means score below 0.9.

Key:
[1] = read-out: Tumor necrosis factor receptor superfamily member 6 (Homo sapiens) (UniProt P25445); test: LTEA_HepaRG_FAS: Life Technologies and Expression Analysis (LTEA) Assay for Fas cell surface death receptor (FAS) using HepaRG (AID 2283447); details: mRNA level, 48 h; actives raise or lower the signal
Procedure, shortened: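 Differentiated human HepaRG cells, pre-cultured 48 h, were exposed in duplicate for 48 h to 8-point half-log concentrations (top 100 uM, 0.5% DMSO) in serum-free induction medium; FAS mRNA measured by qRT-PCR, normalized to ACTB/GAPDH/POLR2A, bidirectional fit versus DMSO.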

[2] = read-out: Fatty acid synthase (Homo sapiens) (UniProt P49327); test: LTEA_HepaRG_FASN: Life Technologies and Expression Analysis (LTEA) Assay for Fatty Acid Synthase (FASN) using HepaRG (AID 2283448); details: mRNA level, 48 h; actives raise or lower the signal
Procedure, shortened: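 FASN expression changes, up or down relative to 0.5% DMSO, were measured by qRT-PCR in human HepaRG cells after 48 h treatment with chemicals at eight concentrations (half-log steps from 100 uM).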

[3] = read-out: Cyclin D2 (CCND2), CCND2 (gene 894); test: LTEA_HepaRG_CCND2: Life Technologies and Expression Analysis (LTEA) Assay for Cyclin D2 (CCND2) using HepaRG (AID 2283449); details: mRNA level, 48 h; actives raise or lower the signal;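 further: CCND2 transcript measured by TaqMan qRT-PCR and normalised to three housekeeping genes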
Procedure, shortened: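 Differentiated human HepaRG cells were exposed for 48 h in serum-free induction medium to eight half-log concentrations topping at 100 uM (0.5% DMSO vehicle). CCND2 mRNA was quantified by TaqMan qRT-PCR, normalised to ACTB, GAPDH and POLR2A, and fitted bidirectionally against DMSO.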

[4] = read-out: Cyclin Dependent Kinase Inhibitor 1A (CDKN1A), CDKN1A (gene 1026); test: LTEA_HepaRG_CDKN1A: Life Technologies and Expression Analysis (LTEA) Assay for Cyclin Dependent Kinase Inhibitor 1A (CDKN1A) using HepaRG (AID 2283450); details: mRNA level, 48 h; actives raise or lower the signal
Procedure, shortened: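 Expression quantified by Fluidigm qRT-PCR with ACTB, GAPDH and POLR2A normalization, fitted bidirectionally against 0.5% DMSO. Cells: HepaRG, plated 48 h then treated 48 h in serum-free induction medium, top concentration 100 uM with half-log dilutions.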

[5] = read-out: Cyclin D1 (CCND1), CCND1 (gene 595); test: LTEA_HepaRG_CCND1: Life Technologies and Expression Analysis (LTEA) Assay for Cyclin D1 (CCND1) using HepaRG (AID 2283451); details: mRNA level, 48 h; actives raise or lower the signal;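 on AC50: TaqMan qRT-PCR transcript level normalised to ACTB GAPDH and POLR2A housekeeping genes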
Procedure, shortened: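 Expression of CCND1 was quantified by qRT-PCR on Fluidigm arrays using ACTB, GAPDH and POLR2A as reference genes. HepaRG cultures, plated 48 h beforehand, were dosed for 48 h at up to 100 uM (half-log, 8 points) in 0.5% DMSO.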

[6] = read-out: catalase (CAT), CAT (gene 847); test: LTEA_HepaRG_CAT: Life Technologies and Expression Analysis (LTEA) Assay for catalase (CAT) using HepaRG (AID 2283452); details: mRNA level, 48 h; actives raise or lower the signal;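 on AC50: TaqMan qRT-PCR signal normalized to ACTB GAPDH and POLR2A housekeeping genes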
Procedure, shortened: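 Differentiated HepaRG cells in serum-free induction medium were dosed 48 h in duplicate, eight half-log concentrations from 100 uM in 0.5% DMSO. Transcript measured by TaqMan qRT-PCR, normalised to ACTB/GAPDH/POLR2A, fitted bidirectionally against DMSO.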

[7] = read-out: flavin-containing dimethylaniline monooxygenases 3 (FMO3), FMO3 (gene 2328); test: LTEA_HepaRG_FMO3: Life Technologies and Expression Analysis (LTEA) Assay for flavin-containing dimethylaniline monooxygenases 3 (FMO3) using HepaRG (AID 2283453); details: mRNA level, 48 h; actives raise or lower the signal
Procedure, shortened: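 Differentiated HepaRG cells in serum-free induction medium, exposed 48 h in duplicate to 8 half-log concentrations up to 100 uM in 0.5% DMSO. FMO3 mRNA by qRT-PCR, normalized to ACTB, GAPDH, POLR2A; bidirectional fit vs DMSO.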

[8] = read-out: Cytochrome P450 (CYP1A1), CYP1A1 (gene 1543); test: LTEA_HepaRG_CYP1A1: Life Technologies and Expression Analysis (LTEA) Assay for Cytochrome P450 (CYP1A1) using HepaRG (AID 2283454); details: mRNA level, 48 h; actives raise or lower the signal
Procedure, shortened: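 CYP1A1 transcript levels measured by Fluidigm qRT-PCR against three housekeeping genes, 48 h after chemical dosing of human HepaRG cells (highest concentration 100 uM, half-log steps, 0.5% DMSO vehicle). Gain or loss of signal fitted relative to DMSO.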

[9] = read-out: CFLAR gene, CFLAR (gene 8837); test: LTEA_HepaRG_CFLAR: Life Technologies and Expression Analysis (LTEA) Assay for CFLAR gene using HepaRG (AID 2283455); details: mRNA level, 48 h; actives raise or lower the signal
Procedure, shortened: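 HepaRG cells were plated for 48 h, switched to serum-free induction medium, then exposed in duplicate for 48 h to 8 concentrations (top 100 uM, half-log steps, 0.5% DMSO). CFLAR mRNA was measured by qRT-PCR, normalized to ACTB, GAPDH and POLR2A.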

[10] = CEETOX_H295R_PROG: CeeTox H295R High-throughput Steroidogenesis Assay for Progesterone (PROG) (AID 2283442); details: actives raise or lower the signal;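 on AC50: human H295R adrenal cells primed with 10 µM forskolin before dosing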
Procedure, shortened: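 Progesterone secreted by human H295R cells was measured by LC-MS/MS following 48 h chemical exposure at 0.1% DMSO, preceded by 48 h forskolin (10 uM) stimulation. Same-well MTT viability; cytotoxic concentrations diluted 10- or 100-fold and retested.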

Measured: AC50

Chain of Fatty acid synthase (Homo sapiens) (P49327 whole entry, looked up): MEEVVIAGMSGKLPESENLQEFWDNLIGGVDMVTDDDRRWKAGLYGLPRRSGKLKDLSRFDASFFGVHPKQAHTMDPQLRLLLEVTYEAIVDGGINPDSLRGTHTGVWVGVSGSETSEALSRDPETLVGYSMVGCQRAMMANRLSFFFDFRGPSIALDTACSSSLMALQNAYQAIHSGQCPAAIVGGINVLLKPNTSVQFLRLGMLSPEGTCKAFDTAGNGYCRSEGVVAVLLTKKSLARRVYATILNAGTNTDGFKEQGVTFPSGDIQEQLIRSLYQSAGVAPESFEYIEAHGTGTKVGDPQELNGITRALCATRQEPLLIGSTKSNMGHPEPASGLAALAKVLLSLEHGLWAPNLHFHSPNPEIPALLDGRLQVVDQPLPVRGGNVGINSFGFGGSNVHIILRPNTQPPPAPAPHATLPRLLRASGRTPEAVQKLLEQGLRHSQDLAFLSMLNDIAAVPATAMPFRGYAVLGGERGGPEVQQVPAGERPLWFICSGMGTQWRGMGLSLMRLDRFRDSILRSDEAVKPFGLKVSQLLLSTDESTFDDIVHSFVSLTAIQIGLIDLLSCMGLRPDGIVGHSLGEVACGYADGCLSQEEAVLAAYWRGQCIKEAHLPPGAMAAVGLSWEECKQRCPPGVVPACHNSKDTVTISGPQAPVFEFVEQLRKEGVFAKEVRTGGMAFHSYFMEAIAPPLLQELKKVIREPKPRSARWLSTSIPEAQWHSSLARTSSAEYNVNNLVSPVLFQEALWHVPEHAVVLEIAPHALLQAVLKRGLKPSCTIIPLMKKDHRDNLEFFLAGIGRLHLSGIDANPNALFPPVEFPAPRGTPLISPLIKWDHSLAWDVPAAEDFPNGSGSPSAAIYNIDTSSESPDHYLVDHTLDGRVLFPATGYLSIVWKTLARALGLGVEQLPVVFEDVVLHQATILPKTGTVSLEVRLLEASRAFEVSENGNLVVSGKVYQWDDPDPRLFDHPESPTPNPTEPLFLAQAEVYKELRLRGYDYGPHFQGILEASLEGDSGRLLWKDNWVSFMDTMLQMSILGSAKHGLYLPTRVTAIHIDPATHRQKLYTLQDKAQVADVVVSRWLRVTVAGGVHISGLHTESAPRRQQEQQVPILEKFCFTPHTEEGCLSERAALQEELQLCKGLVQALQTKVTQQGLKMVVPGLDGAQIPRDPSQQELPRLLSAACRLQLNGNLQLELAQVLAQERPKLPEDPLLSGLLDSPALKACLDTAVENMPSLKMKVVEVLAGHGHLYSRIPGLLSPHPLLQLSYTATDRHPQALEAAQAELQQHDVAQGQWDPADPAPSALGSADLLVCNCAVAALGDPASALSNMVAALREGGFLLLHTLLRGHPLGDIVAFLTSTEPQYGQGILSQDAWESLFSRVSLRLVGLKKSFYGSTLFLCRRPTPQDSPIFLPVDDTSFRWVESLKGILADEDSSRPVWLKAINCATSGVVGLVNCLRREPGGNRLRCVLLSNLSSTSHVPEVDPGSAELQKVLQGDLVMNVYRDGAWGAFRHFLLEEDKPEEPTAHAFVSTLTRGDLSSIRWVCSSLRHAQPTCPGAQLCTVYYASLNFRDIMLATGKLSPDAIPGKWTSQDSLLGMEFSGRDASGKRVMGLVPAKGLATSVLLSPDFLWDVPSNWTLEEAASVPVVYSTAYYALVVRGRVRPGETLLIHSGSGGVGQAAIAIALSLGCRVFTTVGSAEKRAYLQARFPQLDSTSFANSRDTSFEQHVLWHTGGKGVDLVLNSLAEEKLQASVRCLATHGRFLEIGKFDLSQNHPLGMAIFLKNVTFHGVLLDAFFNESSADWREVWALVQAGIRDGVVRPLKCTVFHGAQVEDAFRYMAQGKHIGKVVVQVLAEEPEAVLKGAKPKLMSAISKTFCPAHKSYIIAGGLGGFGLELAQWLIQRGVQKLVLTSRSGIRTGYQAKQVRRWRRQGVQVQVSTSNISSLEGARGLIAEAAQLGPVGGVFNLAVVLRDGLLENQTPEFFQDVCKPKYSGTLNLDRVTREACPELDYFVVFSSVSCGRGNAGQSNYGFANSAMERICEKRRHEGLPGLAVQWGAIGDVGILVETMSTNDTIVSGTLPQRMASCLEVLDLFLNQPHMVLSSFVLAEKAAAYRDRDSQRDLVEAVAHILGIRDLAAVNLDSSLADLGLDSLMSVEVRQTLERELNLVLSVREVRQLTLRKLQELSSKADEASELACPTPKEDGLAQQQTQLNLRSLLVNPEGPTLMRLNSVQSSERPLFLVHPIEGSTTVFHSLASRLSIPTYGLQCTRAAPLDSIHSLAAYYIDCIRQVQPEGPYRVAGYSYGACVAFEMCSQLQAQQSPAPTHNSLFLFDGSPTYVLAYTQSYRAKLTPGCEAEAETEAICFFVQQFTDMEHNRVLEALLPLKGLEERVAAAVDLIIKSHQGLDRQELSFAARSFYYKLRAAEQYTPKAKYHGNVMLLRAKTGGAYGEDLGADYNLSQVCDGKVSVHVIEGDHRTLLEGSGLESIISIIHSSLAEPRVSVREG

O=C(O)C(F)(F)C(F)(F)C(F)(F)C(F)(F)C(F)(F)C(F)(F)C(F)(F)C(F)(F)C(F)(F)F
active: [1] 89.3 µM | [2] 31.1 µM | [4] 16.8 µM | [5] 12.6 µM | [6] 65.3 µM | [7] 35.3 µM | [9] 89.5 µM
inactive: [3] | [8]

Nc1ccc(-c2ccc(N)cc2)cc1
active: [10] 15.2 µM | [8] 50 µM
inactive: all other assays above

Oc1ccc(Cl)cc1Cl
not listed: [4]
inactive: all other assays above

O=S(=O)(O)C(F)(F)C(F)(F)C(F)(F)C(F)(F)C(F)(F)C(F)(F)F
active: [6] 7.16 µM | [8] 50 µM
not listed: [10]
inactive: all other assays above

Cc1cc2c3c(c1)C(c1ccccc1)=N[C@@H](NC(=O)c1ccncc1)C(=O)N3CC2
active: [10] 28.1 µM | [2] 50 µM | [4] 50 µM | [7] 81.8 µM | [8] 24.4 µM
inactive: all other assays above

ClC(Cl)=C(c1ccc(Cl)cc1)c1ccc(Cl)cc1
active: [2] 50 µM | [8] 36.8 µM
not listed: [10]
inactive: all other assays above

CCOCCOC(C)=O
active: [8] 50 µM
inactive: all other assays above

Cc1ccccc1CO[C@@H]1C[C@@]2(C(C)C)CC[C@]1(C)O2
active: [8] 44.4 µM
inactive: all other assays above

CCCCCCCCCC[N+](C)(C)CCCCCCCCCC
inactive: [1] | [3] | [6]
active: [2] 42.7 µM | [4] 88.2 µM | [5] 50 µM | [7] 79.4 µM | [8] 22.9 µM | [9] 76.5 µM

Oc1ccc(C(c2ccc(O)cc2)(C(F)(F)F)C(F)(F)F)cc1
active: [2] 90.7 µM | [3] 0.147 µM | [6] 89.2 µM | [7] 78.3 µM | [8] 50 µM | [9] 91.3 µM
inactive: [1] | [4] | [5]

Clc1ccc(C(c2ccccc2Cl)C(Cl)(Cl)Cl)cc1 (stereo not given)
active: [2] 50 µM | [6] 19.3 µM | [7] 74.6 µM | [8] 20 µM
not listed: [3]
inactive: all other assays above

Cc1cc(O)ccc1Cl
not listed: [3]
inactive: all other assays above

CCCCCCCCOC(=O)c1ccccc1C(=O)OCCCCCCCC
not listed: [10]
inactive: all other assays above

O=C(NC(=O)c1c(F)cccc1F)Nc1cc(Cl)c(OC(F)(F)C(F)F)c(Cl)c1
active: [2] 50 µM | [7] 50 µM | [8] 3.34 µM
inactive: all other assays above

C[C@]12CCC(=O)C=C1CC[C@@H]1[C@@H]2CC[C@]2(C)C(=O)CC[C@@H]12
active: [10] 0.271 µM | [2] 82.7 µM
not listed: [3]
inactive: all other assays above
